# Laboratory results from the supplement of paper PMC4709259.
# Where a name gives a salt, the structure may show the parent alone. ± gives the standard deviation.
# Key:
# [1] = system: Jurkat; test: mean cell size (FSC-A) relative to DMSO control (fraction of control); higher = larger cells; details: 48 h
# Method in brief: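 Jurkat cells at 600 cells/µl were incubated for 1 h and then treated for 48h with the Enzo Screen-Well FDA Approved Drug Library v2.0 at 25µM, with DMSO at 0.9% (v/v) final. Compounds that reduced counts below 20% of controls were retested in 10-fold dilutions down to 25nM. Cell count and mean cell size, taken as forward scatter area, were measured by flow cytometry relative to solvent-only controls. Each plate carried 6-12 controls, and values are means of 3 biological replicates.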
# [2] = system: Jurkat; test: cell count relative to DMSO control (fraction of control); higher = more cells (less growth inhibition); details: 48 h
SMILES,mean cell size [1],cell count [2]
CCN1CCN(C(=O)N[C@@H](C(=O)N[C@@H]2C(=O)N3[C@@H]2SC(C)(C)[C@@H]3C(=O)O)c2ccccc2)C(=O)C1=O [Piperacillin] (concentration: 25 µM),1 ± 0.015,0.91 ± 0.068
COc1cc2nc(N(C)CCCNC(=O)C3CCCO3)nc(N)c2cc1OC (stereo not given) [Alfuzosin] (concentration: 25 µM),0.952 ± 0.029,0.41 ± 0.14
CCOC(=O)c1ncn2c1CN(C)C(=O)c1cc(F)ccc1-2 [Flumazenil] (concentration: 25 µM),0.95 ± 0.014,0.87 ± 0.025
CC1COc2c(N3CCN(C)CC3)c(F)cc3c(=O)c(C(=O)O)cn1c23 (stereo not given) [Ofloxacin] (concentration: 25 µM),0.928 ± 0.011,0.989 ± 0.073
CNCCC(Oc1ccc(C(F)(F)F)cc1)c1ccccc1 (stereo not given) [Fluoxetine·HCl] (concentration: 25 µM),0.992 ± 0.039,0.68 ± 0.14
CC1=C(CC(=O)O)c2cc(F)ccc2/C1=C\c1ccc([S+](C)[O-])cc1 (stereo not given) [Sulindac] (concentration: 25 µM),0.988 ± 0.019,0.782 ± 0.083
COC(=O)C1=C(C)NC(C)=C(C(=O)OCC(C)C)C1c1ccccc1[N+](=O)[O-] (stereo not given) [Nisoldipine] (concentration: 25 µM),1.09 ± 0.047,0.342 ± 0.015
CCN(Cc1ccncc1)C(=O)C(CO)c1ccccc1 (stereo not given) [Tropicamide] (concentration: 25 µM),0.973 ± 0.019,0.925 ± 0.05
Clc1ccccc1CN1CCc2sccc2C1 [Ticlopidine·HCl] (concentration: 25 µM),0.922 ± 0.011,0.752 ± 0.017
CN(C)CCC(c1ccc(Cl)cc1)c1ccccn1 (stereo not given) [Chlorpheniramine Maleate] (concentration: 25 µM),0.961 ± 0.02,0.917 ± 0.11
